Reference: article PMC7862700, “An all-to-all approach to the identification of sequence-specific readers for epigenetic DNA modifications on cytosine”

Tests used:
Assay in all cases: DAPPL (digital affinity profiling via proximity ligation, sequencing); 10 mM Tris-HCl pH 7.5, 50 mM NaCl, 1 mM DTT, 4% glycerol, room temperature, 30 min; GST-TFs on glutathione beads, 16-mer random dsDNA library, 0.1% formaldehyde crosslink after washing; high values mean tight binding
FLI1 = target: T1, FLI1 (Homo sapiens, UniProt Q01543 1-452); details: protein: recombinant; tags: N-terminal GST; dsDNA, one strand shown
T1 sequence: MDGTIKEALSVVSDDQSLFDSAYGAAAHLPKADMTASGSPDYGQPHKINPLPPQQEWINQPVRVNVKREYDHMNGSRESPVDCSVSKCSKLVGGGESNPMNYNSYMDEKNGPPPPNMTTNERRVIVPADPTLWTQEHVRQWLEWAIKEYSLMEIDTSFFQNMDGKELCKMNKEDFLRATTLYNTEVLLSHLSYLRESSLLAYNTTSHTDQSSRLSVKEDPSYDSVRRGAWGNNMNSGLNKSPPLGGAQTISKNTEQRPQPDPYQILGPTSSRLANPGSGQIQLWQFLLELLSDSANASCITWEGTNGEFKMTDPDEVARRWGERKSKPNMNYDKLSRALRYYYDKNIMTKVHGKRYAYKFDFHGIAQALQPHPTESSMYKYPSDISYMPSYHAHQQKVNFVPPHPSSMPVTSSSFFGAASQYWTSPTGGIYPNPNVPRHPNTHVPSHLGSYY
Method in brief: (§1)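 In yeast, human transcription factors were expressed with a GST fusion, then pulled down on glutathione beads and given DNA barcodes. Pooled with a tag-only sample, they were exposed to 200 nmole of a 16-mer random double-stranded DNA library (Tris/NaCl/DTT/glycerol buffer, room temperature, 30 min), washed, crosslinked with 0.1% formaldehyde, proximity-ligated using BsaI/T4 ligase for 1 h at 37 °C, PCR-amplified and read on an Illumina NextSeq500. Each hexamer's frequency of reads for a factor, divided by the matching frequency for the tag-only sample, gives the binding signal.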

ELK1 = target: T2, ELK1 (Homo sapiens, UniProt P19419 1-428); details: protein: recombinant; tags: N-terminal GST; dsDNA, one strand shown
T2 sequence: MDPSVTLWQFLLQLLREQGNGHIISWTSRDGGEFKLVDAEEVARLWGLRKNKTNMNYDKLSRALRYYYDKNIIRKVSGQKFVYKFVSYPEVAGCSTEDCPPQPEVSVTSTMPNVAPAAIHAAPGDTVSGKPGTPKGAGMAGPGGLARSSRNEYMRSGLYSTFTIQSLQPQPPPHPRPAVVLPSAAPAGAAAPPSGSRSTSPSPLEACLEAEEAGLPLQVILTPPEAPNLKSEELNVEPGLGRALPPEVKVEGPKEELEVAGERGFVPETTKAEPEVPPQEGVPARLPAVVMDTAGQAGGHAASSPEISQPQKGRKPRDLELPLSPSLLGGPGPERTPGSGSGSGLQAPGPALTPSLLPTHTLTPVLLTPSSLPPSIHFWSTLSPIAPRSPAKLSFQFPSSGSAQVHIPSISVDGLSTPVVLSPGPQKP
Method in brief: as §1

GABPA = target: T3, GABPA (Homo sapiens, UniProt Q06546 1-454); details: protein: recombinant; tags: N-terminal GST; dsDNA, one strand shown
T3 sequence: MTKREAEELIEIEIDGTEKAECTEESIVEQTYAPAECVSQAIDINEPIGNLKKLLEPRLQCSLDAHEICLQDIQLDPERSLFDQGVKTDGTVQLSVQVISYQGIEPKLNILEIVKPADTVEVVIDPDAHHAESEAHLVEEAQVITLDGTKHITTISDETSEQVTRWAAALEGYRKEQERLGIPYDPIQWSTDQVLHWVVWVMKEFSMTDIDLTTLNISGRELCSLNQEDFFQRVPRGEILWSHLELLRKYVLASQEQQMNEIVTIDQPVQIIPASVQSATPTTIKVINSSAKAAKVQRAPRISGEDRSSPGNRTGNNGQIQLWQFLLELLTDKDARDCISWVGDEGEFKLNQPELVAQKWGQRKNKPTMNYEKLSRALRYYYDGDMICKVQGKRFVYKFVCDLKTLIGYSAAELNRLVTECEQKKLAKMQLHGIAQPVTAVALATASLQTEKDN
Method in brief: as §1

ERG = target: T4, ERG (Homo sapiens, UniProt P11308 1-479); details: protein: recombinant; tags: N-terminal GST; dsDNA, one strand shown
T4 sequence: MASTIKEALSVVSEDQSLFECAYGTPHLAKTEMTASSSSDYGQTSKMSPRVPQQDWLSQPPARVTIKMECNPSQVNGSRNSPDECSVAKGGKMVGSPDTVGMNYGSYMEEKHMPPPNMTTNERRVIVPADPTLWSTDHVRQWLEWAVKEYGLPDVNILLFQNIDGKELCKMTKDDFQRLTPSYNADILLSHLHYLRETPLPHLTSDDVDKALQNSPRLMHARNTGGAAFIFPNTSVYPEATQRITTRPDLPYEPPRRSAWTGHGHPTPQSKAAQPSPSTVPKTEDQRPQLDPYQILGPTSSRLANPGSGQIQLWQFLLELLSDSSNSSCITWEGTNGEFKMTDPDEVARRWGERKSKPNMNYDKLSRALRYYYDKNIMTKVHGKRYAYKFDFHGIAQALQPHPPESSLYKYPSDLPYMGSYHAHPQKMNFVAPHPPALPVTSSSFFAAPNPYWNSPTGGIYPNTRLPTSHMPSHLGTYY
Method in brief: as §1

ELF1 = ELF1 (Homo sapiens, UniProt P32519 1-619); details: protein: recombinant; tags: N-terminal GST; dsDNA, one strand shown
ELF1, sequence (P32519 whole entry): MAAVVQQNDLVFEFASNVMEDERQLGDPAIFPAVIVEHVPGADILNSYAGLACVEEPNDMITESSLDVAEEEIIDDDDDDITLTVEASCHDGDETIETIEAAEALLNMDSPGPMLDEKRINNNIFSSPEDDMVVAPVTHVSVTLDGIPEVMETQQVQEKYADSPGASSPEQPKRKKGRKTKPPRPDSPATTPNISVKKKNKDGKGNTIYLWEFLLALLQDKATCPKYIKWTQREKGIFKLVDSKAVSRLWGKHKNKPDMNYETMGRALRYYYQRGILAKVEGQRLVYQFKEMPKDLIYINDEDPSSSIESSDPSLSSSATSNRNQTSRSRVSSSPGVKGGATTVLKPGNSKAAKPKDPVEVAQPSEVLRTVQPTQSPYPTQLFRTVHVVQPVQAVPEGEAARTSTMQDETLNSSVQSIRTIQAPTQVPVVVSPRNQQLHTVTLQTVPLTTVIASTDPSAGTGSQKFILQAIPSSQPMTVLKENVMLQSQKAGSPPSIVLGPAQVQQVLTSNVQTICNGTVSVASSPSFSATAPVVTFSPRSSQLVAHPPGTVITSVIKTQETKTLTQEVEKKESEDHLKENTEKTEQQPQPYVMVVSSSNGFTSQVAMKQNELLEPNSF
Method in brief: as §1

EHF = target: T5, EHF (Homo sapiens, UniProt Q9NZC4 1-300); details: protein: recombinant; tags: N-terminal GST; dsDNA, one strand shown
T5 sequence: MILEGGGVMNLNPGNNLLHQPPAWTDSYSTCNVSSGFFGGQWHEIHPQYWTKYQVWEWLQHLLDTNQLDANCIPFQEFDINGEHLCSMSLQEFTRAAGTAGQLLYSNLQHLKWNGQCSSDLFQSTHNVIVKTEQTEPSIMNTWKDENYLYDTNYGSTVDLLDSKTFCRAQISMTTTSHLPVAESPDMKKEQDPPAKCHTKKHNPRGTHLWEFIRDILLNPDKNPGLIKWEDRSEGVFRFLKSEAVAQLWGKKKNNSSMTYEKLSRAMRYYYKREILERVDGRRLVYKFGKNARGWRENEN
Method in brief: as §1

SPI1 = SPI1 (Homo sapiens, UniProt P17947 1-270); details: protein: recombinant; tags: N-terminal GST; dsDNA, one strand shown
Method in brief: as §1

SPIB = SPIB (Homo sapiens, UniProt Q01892 1-262); details: protein: recombinant; tags: N-terminal GST; dsDNA, one strand shown
SPIB, sequence (Q01892 whole entry): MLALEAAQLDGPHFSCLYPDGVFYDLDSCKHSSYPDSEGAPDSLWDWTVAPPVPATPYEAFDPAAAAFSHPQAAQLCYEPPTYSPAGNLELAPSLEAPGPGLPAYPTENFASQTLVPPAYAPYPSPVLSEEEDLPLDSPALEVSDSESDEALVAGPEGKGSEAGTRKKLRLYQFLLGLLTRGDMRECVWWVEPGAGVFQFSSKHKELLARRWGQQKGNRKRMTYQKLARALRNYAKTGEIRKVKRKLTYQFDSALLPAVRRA
Method in brief: as §1

ELK3 = target: T6, ELK3 (Homo sapiens, UniProt P41970 1-407); details: protein: recombinant; tags: N-terminal GST; dsDNA, one strand shown
T6 sequence: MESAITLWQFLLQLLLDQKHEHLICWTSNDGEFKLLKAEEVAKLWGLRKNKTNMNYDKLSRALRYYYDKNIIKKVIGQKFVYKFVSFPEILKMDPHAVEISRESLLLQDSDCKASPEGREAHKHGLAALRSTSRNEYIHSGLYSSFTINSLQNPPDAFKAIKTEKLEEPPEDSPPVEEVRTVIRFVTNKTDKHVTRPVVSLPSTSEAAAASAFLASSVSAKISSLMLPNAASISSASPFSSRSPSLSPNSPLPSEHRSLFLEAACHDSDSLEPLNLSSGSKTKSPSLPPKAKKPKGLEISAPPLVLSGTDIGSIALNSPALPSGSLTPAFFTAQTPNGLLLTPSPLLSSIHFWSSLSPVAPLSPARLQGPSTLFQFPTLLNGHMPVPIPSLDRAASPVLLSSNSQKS
Method in brief: as §1

FEV = target: T7, FEV (Homo sapiens, UniProt Q99581 1-238); details: protein: recombinant; tags: N-terminal GST; dsDNA, one strand shown
T7 sequence: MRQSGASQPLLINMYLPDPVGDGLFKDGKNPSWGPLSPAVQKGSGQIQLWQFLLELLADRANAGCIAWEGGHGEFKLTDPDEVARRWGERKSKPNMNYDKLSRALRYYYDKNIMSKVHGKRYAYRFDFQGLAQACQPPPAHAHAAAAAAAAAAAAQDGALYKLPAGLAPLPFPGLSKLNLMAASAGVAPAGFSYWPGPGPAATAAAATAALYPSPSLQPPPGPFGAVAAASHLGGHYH
Method in brief: as §1

ETV5 = ETV5 (Homo sapiens, UniProt P41161 1-510); details: protein: recombinant; tags: N-terminal GST; dsDNA, one strand shown
ETV5, sequence (P41161 whole entry): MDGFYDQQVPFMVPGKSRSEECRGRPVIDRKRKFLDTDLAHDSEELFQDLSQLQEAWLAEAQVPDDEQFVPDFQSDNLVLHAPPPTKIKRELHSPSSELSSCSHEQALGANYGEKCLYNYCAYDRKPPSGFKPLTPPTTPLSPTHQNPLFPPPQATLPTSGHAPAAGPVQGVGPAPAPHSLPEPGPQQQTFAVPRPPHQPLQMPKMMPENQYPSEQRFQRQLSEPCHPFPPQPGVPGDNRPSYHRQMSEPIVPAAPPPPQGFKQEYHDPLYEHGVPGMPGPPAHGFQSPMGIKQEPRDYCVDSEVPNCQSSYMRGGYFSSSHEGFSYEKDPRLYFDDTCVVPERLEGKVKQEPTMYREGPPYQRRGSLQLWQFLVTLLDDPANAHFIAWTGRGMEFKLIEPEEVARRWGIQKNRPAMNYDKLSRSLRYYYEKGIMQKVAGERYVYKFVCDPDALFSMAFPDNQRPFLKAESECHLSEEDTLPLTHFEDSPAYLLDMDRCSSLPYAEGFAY
Method in brief: as §1

HSF1 = HSF1 (Homo sapiens, UniProt Q00613 1-529); details: protein: recombinant; tags: N-terminal GST; chain copies: 3; dsDNA, one strand shown
HSF1, sequence (Q00613 whole entry): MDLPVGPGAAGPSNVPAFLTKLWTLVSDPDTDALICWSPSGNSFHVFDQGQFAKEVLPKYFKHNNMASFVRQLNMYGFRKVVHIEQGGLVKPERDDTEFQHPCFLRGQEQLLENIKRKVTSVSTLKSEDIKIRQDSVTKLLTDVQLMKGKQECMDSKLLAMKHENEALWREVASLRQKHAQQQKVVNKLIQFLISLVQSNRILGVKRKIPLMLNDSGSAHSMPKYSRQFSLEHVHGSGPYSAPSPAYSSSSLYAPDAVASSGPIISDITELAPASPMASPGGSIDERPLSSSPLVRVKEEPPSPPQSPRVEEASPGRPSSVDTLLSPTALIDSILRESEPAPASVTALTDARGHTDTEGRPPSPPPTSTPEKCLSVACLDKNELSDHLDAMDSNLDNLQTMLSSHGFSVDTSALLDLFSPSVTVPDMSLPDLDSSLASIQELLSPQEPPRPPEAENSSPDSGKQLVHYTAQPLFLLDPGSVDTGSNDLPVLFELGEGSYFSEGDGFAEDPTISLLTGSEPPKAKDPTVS
Method in brief: as §1

SPIC = target: T8, SPIC (Homo sapiens, UniProt Q8N5J4 1-248); details: protein: recombinant; tags: N-terminal GST; dsDNA, one strand shown
T8 sequence: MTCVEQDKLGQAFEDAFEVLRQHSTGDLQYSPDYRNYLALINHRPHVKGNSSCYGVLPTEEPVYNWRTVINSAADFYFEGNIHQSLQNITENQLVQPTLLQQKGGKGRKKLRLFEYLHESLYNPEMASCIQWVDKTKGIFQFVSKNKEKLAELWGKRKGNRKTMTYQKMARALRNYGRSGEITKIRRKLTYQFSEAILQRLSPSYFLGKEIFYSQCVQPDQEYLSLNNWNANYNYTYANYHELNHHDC
Method in brief: as §1

ELF4 = ELF4 (Homo sapiens, UniProt Q99607 1-663); details: protein: recombinant; tags: N-terminal GST; dsDNA, one strand shown
ELF4, sequence (Q99607 whole entry): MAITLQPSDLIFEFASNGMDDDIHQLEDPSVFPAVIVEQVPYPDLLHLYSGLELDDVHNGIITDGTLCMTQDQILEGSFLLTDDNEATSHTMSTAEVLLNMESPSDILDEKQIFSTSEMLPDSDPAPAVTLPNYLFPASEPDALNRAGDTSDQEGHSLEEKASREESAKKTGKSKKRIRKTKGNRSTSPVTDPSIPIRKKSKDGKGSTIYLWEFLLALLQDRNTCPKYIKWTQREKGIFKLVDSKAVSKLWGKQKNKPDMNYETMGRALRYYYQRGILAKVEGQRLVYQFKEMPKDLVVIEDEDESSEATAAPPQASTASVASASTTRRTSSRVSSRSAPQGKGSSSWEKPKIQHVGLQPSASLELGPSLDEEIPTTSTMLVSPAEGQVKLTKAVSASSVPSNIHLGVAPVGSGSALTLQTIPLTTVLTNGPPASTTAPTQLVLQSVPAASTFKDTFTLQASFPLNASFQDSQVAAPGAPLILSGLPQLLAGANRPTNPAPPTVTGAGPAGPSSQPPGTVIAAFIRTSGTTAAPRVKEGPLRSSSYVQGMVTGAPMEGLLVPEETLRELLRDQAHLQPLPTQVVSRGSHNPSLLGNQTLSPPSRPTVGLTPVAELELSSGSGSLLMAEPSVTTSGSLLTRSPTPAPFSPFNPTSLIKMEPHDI
Method in brief: as §1

ELK4 = target: T9, ELK4 (Homo sapiens, UniProt P28324-2 1-405); details: protein: recombinant; tags: N-terminal GST; dsDNA, one strand shown
T9 sequence: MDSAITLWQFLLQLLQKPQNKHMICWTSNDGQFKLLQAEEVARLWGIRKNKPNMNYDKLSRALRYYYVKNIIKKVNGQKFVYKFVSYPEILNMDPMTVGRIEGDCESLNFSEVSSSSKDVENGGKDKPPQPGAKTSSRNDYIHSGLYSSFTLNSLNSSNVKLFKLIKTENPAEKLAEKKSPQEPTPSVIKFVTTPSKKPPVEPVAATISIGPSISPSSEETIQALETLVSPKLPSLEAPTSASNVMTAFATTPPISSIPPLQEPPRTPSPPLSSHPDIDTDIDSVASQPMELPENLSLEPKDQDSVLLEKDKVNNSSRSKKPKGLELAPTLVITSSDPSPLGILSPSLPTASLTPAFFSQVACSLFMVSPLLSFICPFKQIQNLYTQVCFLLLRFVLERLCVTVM
Method in brief: as §1

ETV2 = target: T10, ETV2 (Homo sapiens, UniProt O00321 1-342); details: protein: recombinant; tags: N-terminal GST; dsDNA, one strand shown
T10 sequence: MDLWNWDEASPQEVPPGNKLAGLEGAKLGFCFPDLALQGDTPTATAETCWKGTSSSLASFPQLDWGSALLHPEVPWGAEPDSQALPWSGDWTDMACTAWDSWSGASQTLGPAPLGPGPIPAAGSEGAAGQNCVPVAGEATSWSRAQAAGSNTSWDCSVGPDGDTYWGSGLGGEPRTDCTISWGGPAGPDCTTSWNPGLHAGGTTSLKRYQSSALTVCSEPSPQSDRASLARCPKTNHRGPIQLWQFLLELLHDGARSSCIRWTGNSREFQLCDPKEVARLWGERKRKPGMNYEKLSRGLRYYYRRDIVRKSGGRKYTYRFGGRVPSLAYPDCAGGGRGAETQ
Method in brief: as §1

ELF3 = target: T11, ELF3 (Homo sapiens, UniProt P78545 1-371); details: protein: recombinant; tags: N-terminal GST; dsDNA, one strand shown
T11 sequence: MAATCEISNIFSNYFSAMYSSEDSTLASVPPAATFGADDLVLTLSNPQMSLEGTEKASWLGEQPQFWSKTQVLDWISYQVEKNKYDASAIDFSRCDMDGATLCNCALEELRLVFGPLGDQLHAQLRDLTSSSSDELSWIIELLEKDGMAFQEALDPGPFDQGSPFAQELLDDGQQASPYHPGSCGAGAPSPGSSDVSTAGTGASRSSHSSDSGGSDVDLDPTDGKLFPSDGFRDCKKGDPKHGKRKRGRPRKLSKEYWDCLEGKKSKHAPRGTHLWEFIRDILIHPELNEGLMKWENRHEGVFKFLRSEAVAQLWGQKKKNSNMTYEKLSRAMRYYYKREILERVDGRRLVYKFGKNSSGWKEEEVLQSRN
Method in brief: as §1

CRX = CRX (Homo sapiens, UniProt O43186 1-299); details: protein: recombinant; tags: N-terminal GST; dsDNA, one strand shown
CRX, sequence (O43186 whole entry): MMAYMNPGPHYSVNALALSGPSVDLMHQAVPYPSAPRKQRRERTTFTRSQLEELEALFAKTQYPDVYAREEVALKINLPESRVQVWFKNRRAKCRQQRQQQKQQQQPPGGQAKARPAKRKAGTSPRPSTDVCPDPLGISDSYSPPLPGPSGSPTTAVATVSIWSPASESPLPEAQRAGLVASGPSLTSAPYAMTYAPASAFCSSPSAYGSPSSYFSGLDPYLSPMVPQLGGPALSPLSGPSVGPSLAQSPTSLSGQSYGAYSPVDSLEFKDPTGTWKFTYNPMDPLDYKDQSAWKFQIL
Method in brief: as §1

ETV1 = ETV1 (Homo sapiens, UniProt P50549 1-477); details: protein: recombinant; tags: N-terminal GST; dsDNA, one strand shown
ETV1, sequence (P50549 whole entry): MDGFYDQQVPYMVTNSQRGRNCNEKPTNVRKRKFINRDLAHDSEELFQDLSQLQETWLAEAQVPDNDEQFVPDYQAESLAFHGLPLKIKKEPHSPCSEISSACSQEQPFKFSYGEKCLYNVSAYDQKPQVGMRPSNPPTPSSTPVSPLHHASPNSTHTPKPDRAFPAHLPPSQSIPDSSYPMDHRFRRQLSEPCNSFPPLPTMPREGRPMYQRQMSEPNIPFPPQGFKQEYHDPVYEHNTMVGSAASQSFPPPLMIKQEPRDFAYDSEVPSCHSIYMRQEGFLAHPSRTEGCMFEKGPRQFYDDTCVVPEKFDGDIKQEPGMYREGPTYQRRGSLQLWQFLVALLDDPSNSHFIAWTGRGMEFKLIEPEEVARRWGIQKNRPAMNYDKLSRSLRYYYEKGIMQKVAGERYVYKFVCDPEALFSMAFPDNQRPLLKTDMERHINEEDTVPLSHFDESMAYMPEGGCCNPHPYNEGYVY
Method in brief: as §1

Sequence: AATTCC
- binding signal (FLI1): 1.95 fold enrichment (6-mer frequency, TF over GST control)
- binding signal (ELK1): 1.93 fold enrichment (6-mer frequency, TF over GST control)
- binding signal (GABPA): 1.81 fold enrichment (6-mer frequency, TF over GST control)
- binding signal (ERG): 1.96 fold enrichment (6-mer frequency, TF over GST control)
- binding signal (ELF1): 1.86 fold enrichment (6-mer frequency, TF over GST control)
- binding signal (EHF): 2.05 fold enrichment (6-mer frequency, TF over GST control)
- binding signal (SPI1): 1.89 fold enrichment (6-mer frequency, TF over GST control)
- binding signal (SPIB): 2.02 fold enrichment (6-mer frequency, TF over GST control)
- binding signal (ELK3): 1.94 fold enrichment (6-mer frequency, TF over GST control)
- binding signal (FEV): 2.05 fold enrichment (6-mer frequency, TF over GST control)
- binding signal (ETV5): 2.1 fold enrichment (6-mer frequency, TF over GST control)
- binding signal (HSF1): 2.07 fold enrichment (6-mer frequency, TF over GST control)
- binding signal (SPIC): 1.93 fold enrichment (6-mer frequency, TF over GST control)
- binding signal (ELF4): 1.92 fold enrichment (6-mer frequency, TF over GST control)
- binding signal (ELK4): 1.55 fold enrichment (6-mer frequency, TF over GST control)
- binding signal (ETV2): 2.11 fold enrichment (6-mer frequency, TF over GST control)
- binding signal (ELF3): 1.7 fold enrichment (6-mer frequency, TF over GST control)
- binding signal (CRX): 2.04 fold enrichment (6-mer frequency, TF over GST control)
- binding signal (ETV1): 1.95 fold enrichment (6-mer frequency, TF over GST control)
